The text below walks through data of PubChem BioAssay (NCI).

Compounds without any hit were thinned out: in the full panel of roughly 83,000, 20% have a hit.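 Note: values are percent growth. 100 is the growth of untreated cells, values between 100 and 0 indicate rising inhibition; between -100 and 0 indicates cell death.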 A number with no mark means an inactive call. The source made the active and inactive calls. How the source made its calls: active means growth percent below 10; inactive means the rest.

Test systems include HCT-15 colon; HT29 colon; SNB-75 CNS; SNB-19 CNS; PC-3 prostate; SK-MEL-5 melanoma; UACC-62 melanoma; LOX IMVI melanoma; SK-MEL-28 melanoma; U251 CNS.
What all share (experiment): NCI-60 one-dose screen, 48 h (100 = growth as untreated, 0 = no growth, -100 = all killed)
Conditions in all cases: 10 µM

As to `Cc1c2cnccc2c(C)c2c1oc1ccccc12`, the growth in the assay with HCT-15 colon is 72.3%; with HT29 colon it was 72.8%; with SNB-75 CNS, 106%; in the assay on SNB-19 CNS it was 73.1%; with PC-3 prostate, 99.8%; in the assay with SK-MEL-5 melanoma, 60.1%. The growth in the assay with UACC-62 melanoma is 53.9%; in the assay with LOX IMVI melanoma, 42.1%; in the assay with SK-MEL-28 melanoma, 110%.
For `NC1=NC(c2ccccc2)C2=C(N1)/C(=C/c1ccccc1)CCC2` (centres undefined), the growth with HCT-15 colon is 84.9%; with HT29 colon it was 32.2%; in the assay with SNB-75 CNS, 85.6%; in the assay with SNB-19 CNS, 97.5%; in the assay with PC-3 prostate, 78.7%; in the assay with SK-MEL-5 melanoma, 98.9%. Also, the growth was 77.5% in the assay on UACC-62 melanoma, -4.8% (active) with LOX IMVI melanoma and 102% in the assay with SK-MEL-28 melanoma.
As for `O=C1CCn2c1c(O)c1ccccc1c2=O`, the growth was 114% in the assay on HCT-15 colon; 108% in the assay with HT29 colon; 86.6% in the assay on SNB-75 CNS; 110% in the assay with SNB-19 CNS; 100% with PC-3 prostate; 103% in the assay with SK-MEL-5 melanoma. Besides, the growth in the assay on UACC-62 melanoma was 113%; in the assay on LOX IMVI melanoma, 107%; with SK-MEL-28 melanoma, 107%.
Consider `NS(=O)(=O)Oc1ccc(-c2ccc3sccc3c2)cc1`, for which the growth is 103% in the assay with HCT-15 colon; 107% in the assay with HT29 colon; 97.3% with SNB-75 CNS; 101% in the assay with SNB-19 CNS; 96.5% with PC-3 prostate; 95.9% in the assay with SK-MEL-5 melanoma. The growth was 61.6% in the assay on UACC-62 melanoma, 95.2% in the assay on LOX IMVI melanoma and 97.6% with SK-MEL-28 melanoma.
As for `COc1ccc(-c2nn(-c3cccc(Cl)c3)cc2-c2nc(N)[nH]c(=O)c2C#N)cc1`, the growth in the assay with HCT-15 colon was 65.4%; in the assay with HT29 colon it was 86.5%; with SNB-75 CNS, 68.9%; with SNB-19 CNS, 60.3%; in the assay on PC-3 prostate, 75.5%; with SK-MEL-5 melanoma it was 67.6%. The growth with UACC-62 melanoma is 58.8%; in the assay with LOX IMVI melanoma, 63%; with SK-MEL-28 melanoma, 90.4%.
With `Cc1ccc(S(=O)(=O)N/N=C2\CCCc3ccccc32)cc1`, the growth is 109% in the assay on HCT-15 colon; 115% in the assay on HT29 colon; 92.4% in the assay with SNB-75 CNS; 94.6% in the assay on SNB-19 CNS; 90.3% in the assay with PC-3 prostate; 103% in the assay with SK-MEL-5 melanoma. Further, the growth in the assay with UACC-62 melanoma is 92.9%; in the assay on LOX IMVI melanoma it was 94.8%; in the assay on SK-MEL-28 melanoma, 105%.
Turning to `COc1ccc(-c2nn(-c3cccc(Cl)c3)cc2-c2c(C#N)c(N)n(N)c(=O)c2C#N)cc1`, the growth in the assay with HCT-15 colon is 94.9%; in the assay with HT29 colon, 66.3%; in the assay on SNB-75 CNS, 48.6%; with SNB-19 CNS, 64%; in the assay on PC-3 prostate, 54%; in the assay with SK-MEL-5 melanoma, 81.9%. For the same molecule, the growth was 75.8% with UACC-62 melanoma, 29.5% with LOX IMVI melanoma and 91.6% with SK-MEL-28 melanoma.
On to `O=[N+]([O-])c1cccc(/C=N/NC(=S)NC23CC4CC(CC(C4)C2)C3)c1`, for which the growth in the assay with HCT-15 colon is 96%; in the assay with HT29 colon it was 88.7%; in the assay on SNB-75 CNS, 17.9%; in the assay on SNB-19 CNS it was 80.6%; in the assay on PC-3 prostate it was 75.9%; with SK-MEL-5 melanoma, 85.7%. In addition, the figures for the growth in the assay with UACC-62 melanoma, in the assay with LOX IMVI melanoma and with SK-MEL-28 melanoma were 84.3%, 76.4% and 85.4%, respectively.
`COc1ccc(/C(C#N)=C/c2cccc(OC)c2OC)cc1`: the growth is 68.1% with HCT-15 colon; 59.8% with HT29 colon; 91.3% in the assay with SNB-75 CNS; 84.3% in the assay with SNB-19 CNS; 82% in the assay on PC-3 prostate; 73.1% with SK-MEL-5 melanoma. Further, the growth in the assay with UACC-62 melanoma is 70.5%; with LOX IMVI melanoma, 84.1%; with SK-MEL-28 melanoma, 84.5%.
Regarding `O=C(O)COc1c(Cl)cc([N+](=O)[O-])cc1Cl`, the growth in the assay with HCT-15 colon is 103%; with HT29 colon it was 86.2%; with SNB-75 CNS it was 102%; in the assay on SNB-19 CNS, 112%; with U251 CNS it was 97.5%; in the assay with SK-MEL-5 melanoma, 96.3%. The growth was 100% in the assay on LOX IMVI melanoma and 102% with SK-MEL-28 melanoma.
For `O=C(Nc1ccc(OS(=O)(=O)c2ccccc2)cc1)C1CCCCC1`, the growth in the assay on HCT-15 colon is 67.7%; in the assay on HT29 colon it was 39.3%; in the assay on SNB-75 CNS, 95.7%; in the assay with SNB-19 CNS, 89.2%; with PC-3 prostate it was 72.7%; in the assay on SK-MEL-5 melanoma, 77.1%. Also, the growth was 89.5% with UACC-62 melanoma, 86.2% in the assay with LOX IMVI melanoma and 91.7% with SK-MEL-28 melanoma.
Take `COc1cc2c3c(n([C@H]4CCOC4)c(=O)c2cc1OC)-c1cc2c(cc1C3=O)OCO2`: the growth with HCT-15 colon was 56.1%; in the assay on HT29 colon, 40.9%; in the assay on SNB-75 CNS, 31.9%; in the assay on SNB-19 CNS it was 31.2%; with U251 CNS, 11.9%; with SK-MEL-5 melanoma it was 7.91% (active). Besides, the growth in the assay on UACC-62 melanoma is 11.3%; in the assay on LOX IMVI melanoma, 4.78% (active); with SK-MEL-28 melanoma it was 72%.
Regarding `O=C(Nc1cc([N+](=O)[O-])c2[nH]c(=O)c3ccccc3c2c1)C(F)(F)F`, the growth in the assay on HCT-15 colon was 81%; in the assay with HT29 colon it was 90.4%; with SNB-75 CNS it was 89.3%; with SNB-19 CNS it was 87.1%; in the assay with PC-3 prostate, 94.4%; with SK-MEL-5 melanoma, 91%. For the same molecule, the growth in the assay on UACC-62 melanoma is 81.7%; in the assay on LOX IMVI melanoma, 68%; in the assay with SK-MEL-28 melanoma it was 114%.
As for `Cn1c2ccccc2c2c3[nH][nH]c(=O)c3c3c4ccccc4[nH]c3c21`, the growth with HCT-15 colon was 19.7%; with HT29 colon it was 43.3%; with SNB-75 CNS, 37.2%; with SNB-19 CNS, 32.5%; in the assay on U251 CNS it was 22.7%; in the assay on SK-MEL-5 melanoma it was -18.1% (active). The growth in the assay with UACC-62 melanoma was -5.51% (active); in the assay with LOX IMVI melanoma, -30.3% (active); in the assay with SK-MEL-28 melanoma it was 29.3%.
On to `CC(C)c1cc(N=O)cc(C(C)C)c1O`, for which the growth with HCT-15 colon is 98.4%; with HT29 colon, 109%; in the assay on SNB-75 CNS, 99.9%; in the assay on SNB-19 CNS, 95.2%; with PC-3 prostate, 97.5%; in the assay on SK-MEL-5 melanoma it was 105%. Moreover, the growth in the assay on UACC-62 melanoma was 96.3%; in the assay on LOX IMVI melanoma, 96.1%; in the assay with SK-MEL-28 melanoma, 105%.
